Screens deposited in PubChem BioAssay by The Scripps Research Institute Molecular Screening Center.
The list is not random: actives were taken first. Their share in the collection is about 2.4%.
M1 ag parental = counter-screen for M1 agonists: effect in parental CHO-K1 cells; Fluo-8 calcium fluorescence; scaled to maximal ATP response, vehicle zero; activation, % at 3 µM; 0.48% of 360,000 active; AID 602248, 2012; in the data active means activation above about 15%;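 further: untransfected CHO-K1 host cells lacking M1 receptor as counterscreen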
M1 PAM = human M1 muscarinic receptor positive allosteric modulators, primary screen, CHO-K1 cells, Fluo-8 calcium fluorescence, 1536-well; Muscarinic acetylcholine receptor M1 (Homo sapiens), P11229; CHO-K1 hM1, ACh EC20; 0% = ACh EC20, 100% = maximal ACh; activation, % at 3 µM; 0.088% of 360,000 active; in the data active means activation above about 19%, passing the limit was not always enough
Target sequence (P11229 whole entry, looked up): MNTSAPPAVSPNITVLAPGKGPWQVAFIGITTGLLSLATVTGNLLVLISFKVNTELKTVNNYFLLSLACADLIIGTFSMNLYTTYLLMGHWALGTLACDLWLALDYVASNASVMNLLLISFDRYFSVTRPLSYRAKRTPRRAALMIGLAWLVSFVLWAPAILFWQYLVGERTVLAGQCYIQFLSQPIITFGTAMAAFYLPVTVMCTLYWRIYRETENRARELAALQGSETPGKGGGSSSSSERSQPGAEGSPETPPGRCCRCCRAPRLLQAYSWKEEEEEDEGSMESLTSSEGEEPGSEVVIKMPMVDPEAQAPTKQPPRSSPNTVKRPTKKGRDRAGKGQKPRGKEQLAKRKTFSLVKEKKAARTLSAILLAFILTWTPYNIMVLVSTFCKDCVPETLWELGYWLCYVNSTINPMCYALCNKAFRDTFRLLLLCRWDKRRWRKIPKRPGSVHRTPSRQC
M1 PAM parental = nonselective calcium activators in parental CHO-K1 cells, primary screen, counter-screen for M1 PAM project, cell-based, Fluo-8 calcium fluorescence, full deck, 1536-well; ATP EC20; 0% at ATP EC20, 100% at ATP max; activation, % at 3 µM; 0.02% of 360,000 active;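 active means activation above the run cutoff, the mean activation of all test compounds plus 3 SD, cut at about 40% in these data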;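 further: peak over basal fluorescence ratio in a 140 s read after ATP addition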
M1 antag = human M1 muscarinic receptor antagonists, primary screen, CHO-K1 cells, Fluo-8 calcium fluorescence, 1536-well | Muscarinic acetylcholine receptor M1 (Homo sapiens), P11229 | inhibition, % at 3 µM | CHO-K1 hM1, ACh EC80 antagonist | 1.3% of 360,000 active;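 active means percent inhibition above its own plate's cutoff, namely the mean of that plate's compound wells plus 3 SD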;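 further: peak over basal fluorescence ratio during 140 s after agonist addition; 0% = ACh EC80 plus DMSO and 100% = DMSO alone without agonist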
CHO-K1 Ca antag = nonselective inhibitor or artifact in parental CHO-K1 cells | inhibition, % at 3 µM | AID 602250 | ATP-induced calcium, Fluo-8 fluorescence | 0.6% of 360,000 active;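 active means inhibition above a per-plate cutoff, the plate's mean sample inhibition plus 3 SD, cut at about 24% in these data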;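 further: 0% = DMSO plus EC80 ATP and 100% = DMSO alone without ATP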
M1 ag = human M1 muscarinic receptor agonists, primary screen, Fluo-8 calcium fluorescence, CHO-K1 cells, HTS; AID 588814, 2011; Muscarinic acetylcholine receptor M1 (Homo sapiens), P11229; activation, % at 3 µM; 0.33% of 360,000 active; CHO-K1 hM1, agonist mode; 0% DMSO, 100% acetylcholine EC100;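 active means activation above the run's mean compound activation plus 3 SD, cut at about 16% in these data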;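 further: peak over basal fluorescence ratio within a 140 s kinetic read after compound addition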
Starred values were filed as active, the others as inactive.

SMILES	M1 ag parental	M1 PAM	M1 PAM parental	M1 antag	CHO-K1 Ca antag	M1 ag
COc1ccc(C(=O)C2CCCN(C(=O)CCc3scnc3C)C2)c(C)c1 (stereo not drawn)	18*	10	12	-9	3	-7
COc1ccc(Cc2nnc(SCc3nc4ccccc4c(=O)[nH]3)n2C)cc1	0	0	8	1	-19	2
CCCC(=O)NC(=S)Nc1ccc(N2CCN(C(=O)c3cccs3)CC2)cc1	15*	-9	-12	27	14	3
CC(=O)c1c(C)[nH]c(C(=O)CN2C(=O)NC(C)(c3ccc(C)cc3)C2=O)c1C (stereo not drawn)	14	4	29	9	-10	27*
CC1CCCCC1NC(=O)CN1CCN(S(=O)(=O)c2ccc(Br)s2)CC1 (stereo not drawn)	2	4	-7	1	-12	0
CCOC(=O)N1CCN(Cc2nc3cc(NC(=O)c4cccs4)ccc3n2C)CC1	1	-16	-1	26*	-1	-6
COC(=O)c1ccc(-n2c(C)cc(C(=O)CSc3cccc[n+]3[O-])c2C)cc1	16*	7	8	-9	-2	-4
COc1cccc(C(N)c2nc(-c3csc4ccccc34)cs2)c1 (stereo not drawn)	1	11	21	-21	-19	-1
COc1cccc(C(=O)C2CCCN(CC3=Cc4cc(OC)ccc4OC3)C2)c1 (stereo not drawn)	1	-30	5	42*	-8	-10
CCN(CC#CCC(O)(c1ccccc1)C1CCCC1)C(C)C (stereo not drawn)	2	-21	11	99*	-7	-5
O=[N+]([O-])c1ccc2c(c1)C(N1CCN(CCO)CC1)Cc1ccc(F)cc1S2 (stereo not drawn)	2	-4	-1	5	3	-10
O=C(C(Cc1ccccc1)n1cccc1)N1CCN(Cc2ccccc2)CC1 (stereo not drawn)	7	-31	15	92*	10	-5
O=C1CCCN1CCCNc1nc(NCc2ccccc2)nc2ccsc12	86*	-33	-16	101*	84*	92*
Fc1cccc(CCN2CCNC[C@@H]2CC2CCCCC2)c1	4	-3	30	6	-19	2
CCCCN1C2CCCC1CC(NC(=O)C1CCCCC1)C2 (stereo not drawn)	1	-19	21	43*	-12	-4
C#CCN1C(=O)S/C(=C/C=C/c2ccc(N(C)C)cc2)C1=O	9	-18	3	47*	13	36*
Cc1cc(-c2cn3ccccc3n2)c(C)n1-c1ccccc1	0	-19	-14	34*	-6	-6
COc1ccc(C=C2CS(=O)(=O)CC(=Cc3ccc(OC)cc3)C2=O)cc1	3	4	-6	3	5	1
COc1cc(OC)cc(-c2c(C#Cc3ccsc3)c3cc(-c4ccc5c(c4)OCO5)ccc3n2C)c1	0	6	-17	-2	1	-2
COC(=O)c1ccccc1NC(=O)N1CCN(C/C=C/c2ccccc2)CC1	1	-7	16	3	-22	-9
CN(C(=O)Cn1c(Cl)nc2c1c(=O)n(C)c(=O)n2C)C1CCS(=O)(=O)C1 (stereo not drawn)	0	-10	-21	23*	4	-2
COc1ccccc1NC(=O)COC(=O)c1ccc(N2CCCC2=O)cc1	0	3	7	0	-15	-4
O=C(NCc1nc(-c2ccc(C(F)(F)F)cc2)no1)Nc1cc(Cl)cc(Cl)c1	7	-1	-3	13	35*	2
O=C(CCCSc1nc2ccccc2[nH]1)NCc1ccc(Cl)cc1	3	5	7	-4	2	-11
CC(=O)Nc1ccc(C(=O)COC(=O)c2cccs2)c(F)c1	1	3	-6	-10	-13	1
SMILES	M1 ag parental	M1 PAM	M1 PAM parental	M1 antag	CHO-K1 Ca antag	M1 ag
Cc1cc(N2CCN(c3cccc(C(F)(F)F)c3)CC2)n2nc(C)nc2n1	0	31*	7	8	10	-1
O=[N+]([O-])c1ccc(CS(=O)(=O)c2ccc(Cl)cc2)cc1	0	-2	-10	41*	-1	-8
CN(C)CC#CCC(O)(c1ccccc1)C1CCCCC1 (stereo not drawn)	0	-26	12	100*	-2	-9
CCOC(=O)c1ccc(N=C2C(=S)N(c3ccc(C(=O)OCC)cc3)C(=N)N2/N=C/c2ccccc2)cc1	1	-21	11	99*	4	-5
COc1cccc(NC(=O)COc2ccc(C(=S)N3CCN(C)CC3)cc2OC)c1	8	4	-4	-2	-4	4
OC(CNC1Cc2ccccc2C1)c1ccccc1 (stereo not drawn)	2	3	3	-3	-18	16*
Cc1nc(S(=O)(=O)N2CCN(C3c4ccccc4-c4ccccc43)CC2)cn1C	3	9	21	-13	-18	-1
CNCCCC1Sc2ccccc2Oc2ccccc21 (stereo not drawn)	1	-22	-8	33*	19	-6
C[C@@H]1CN([C@@H](C)CO)C(=O)c2cc(Br)cnc2O[C@H]1CN(C)C(=O)Nc1ccc(F)cc1	0	11	13	-19	-6	-2
Oc1ccccc1N1CCN(CC(O)COC2CCCc3ccccc32)CC1 (stereo not drawn)	2	-29	-9	39*	1	-11
CCC1CCCCN1CCNC(=O)C1CCN(S(=O)(=O)c2c(C)noc2C)CC1 (stereo not drawn)	1	-24	-1	48*	5	-7
CC1CCCCC12NC(=O)N(CC(=O)N1CCN(Cc3ccc(C#N)cc3)CC1)C2=O (stereo not drawn)	1	17	15	-14	-11	1
COc1ccccc1N(CC(=O)N1CCN(c2ccccc2)CC1)S(=O)(=O)c1ccc(C)cc1	4	0	0	-8	-4	-2
COc1ccc(CCN2CC(C(=O)NCCCc3ccncc3)CCC2=O)cc1 (stereo not drawn)	0	16	-7	-1	25*	8
COC(=O)C1CCN(Cc2ccc(OCCCN3CCN(c4ccc([N+](=O)[O-])cc4)CC3)cc2)CC1	13	-25	6	48*	4	-5
COc1cccc2sc(Nc3nnc(-c4ccccc4Cl)o3)nc12	0	1	-9	-4	29*	1
N#Cc1ccsc1NC(=O)c1ccc(Cl)c([N+](=O)[O-])c1	19*	-9	-10	26	13	8
